Reference: PubChem BioAssay (NCATS)
Records with an inconclusive call do not appear. Activity calls are given as the source filed them. Unless noted, calls come from the whole dose curve; as a rule, active = well fitted curve in the direction sought with a large enough effect; inconclusive = small, poorly fitted or top-dose-only effect, or another doubt; inactive = no such curve, though single readings can be large; an effect the other way counts as inactive or inconclusive.

How the values were obtained:
[1] = qHTS for Inhibitors of Cell Surface uPA Generation: Validation Assay (AID 493164);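 note: RAW 264.7 macrophage cells exposed to compound for 18 h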
Summary of the method: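 RAW 264.7, 4000 cells/well, o/n plating; cpd 7-pt 1:5 dilution 2.45 nM–38.3 uM final; 18 h, 37 C/5% CO2; ATP-Lite, 5 s luminescence exposure.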

[2] = molecular target: Galactokinase (Homo sapiens) (UniProt P51570); assay: qHTS Validation Assay for Inhibitors of Human Galactokinase (GALK) (AID 493189)
Chain of Galactokinase (Homo sapiens) (P51570 whole entry, looked up): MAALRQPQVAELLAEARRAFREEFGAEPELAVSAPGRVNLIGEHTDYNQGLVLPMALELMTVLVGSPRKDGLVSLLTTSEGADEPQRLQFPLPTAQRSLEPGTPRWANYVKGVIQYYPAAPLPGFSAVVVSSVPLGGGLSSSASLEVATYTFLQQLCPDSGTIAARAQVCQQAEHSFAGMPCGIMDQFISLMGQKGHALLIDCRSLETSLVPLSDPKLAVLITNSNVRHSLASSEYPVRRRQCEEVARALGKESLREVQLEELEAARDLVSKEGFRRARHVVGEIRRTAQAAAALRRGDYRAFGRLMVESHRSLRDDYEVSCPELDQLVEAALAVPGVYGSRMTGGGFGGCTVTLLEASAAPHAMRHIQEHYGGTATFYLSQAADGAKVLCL
Summary of the method: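 Inhibition was measured as remaining ATP, detected by luciferase luminescence after a 1 h room-temperature reaction. Final conditions: 5 nM GALK, 100 uM galactose, 35 uM ATP, pH 8.0 HEPES buffer.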

[3] = Validation screen for small molecules that induce DNA re-replication in SW480 colon adenocarcinoma cells (AID 504364)
Summary of the method: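 SW480 cells seeded at 250 per well were exposed to compound or DMSO for 48 hr at 37 C, 5% CO2, then stained with Hoechst for 40 min. DNA content per nucleus was imaged (405 nm ex, 500-530 nm em).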

[4] = molecular target: Peptidyl-prolyl cis-trans isomerase NIMA-interacting 1 (Homo sapiens) (UniProt Q13526); assay: qHTS Validation Assay to Find Inhibitors of Pin1 (AID 504536; active = well fitted inhibition curve with a large enough effect in the polarisation, with a control signal flat, not every such curve was filed as active; the % refers to the polarisation)
Chain of Peptidyl-prolyl cis-trans isomerase NIMA-interacting 1 (Homo sapiens) (Q13526 whole entry, looked up): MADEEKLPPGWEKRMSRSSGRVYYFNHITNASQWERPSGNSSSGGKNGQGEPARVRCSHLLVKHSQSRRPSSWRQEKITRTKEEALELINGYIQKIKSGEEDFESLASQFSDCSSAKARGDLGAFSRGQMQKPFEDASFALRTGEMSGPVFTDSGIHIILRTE
Summary of the method: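 Fluorescence polarization competition: compounds (titration) displace HiFluor-488-labeled Pin1-1b peptide from Pin1 (0.3 uM final) in pH 7.5 HEPES buffer with DTT, 10 min at room temperature; %Activity normalized to no-enzyme wells, curves fitted.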

[5] = molecular target: Phosphoglycerate kinase, glycosomal (Trypanosoma brucei brucei) (UniProt P07378); assay: qHTS Validation Assay to Find Inhibitors of Phosphoglycerate Kinase (AID 504547)
Chain of Phosphoglycerate kinase, glycosomal (Trypanosoma brucei brucei) (P07378 whole entry, looked up): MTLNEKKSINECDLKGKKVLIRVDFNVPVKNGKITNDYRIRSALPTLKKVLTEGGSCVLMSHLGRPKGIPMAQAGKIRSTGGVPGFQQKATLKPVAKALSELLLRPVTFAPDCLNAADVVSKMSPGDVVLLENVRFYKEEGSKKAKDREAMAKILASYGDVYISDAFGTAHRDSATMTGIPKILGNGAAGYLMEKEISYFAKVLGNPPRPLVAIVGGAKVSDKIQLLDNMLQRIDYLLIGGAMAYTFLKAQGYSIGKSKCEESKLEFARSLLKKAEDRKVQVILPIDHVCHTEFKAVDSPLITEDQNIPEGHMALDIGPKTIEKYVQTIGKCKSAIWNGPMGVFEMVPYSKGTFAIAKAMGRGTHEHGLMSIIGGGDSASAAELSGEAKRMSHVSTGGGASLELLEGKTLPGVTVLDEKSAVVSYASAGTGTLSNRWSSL
Summary of the method: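 Substrate/PGK mix plus compound; reaction started with GAPDH (100nM final) to form 1,3-BPG; 60 min RT; Kinase-Glo Plus 10 min; luminescence. TEA 100mM pH 7.6, MgCl2 5mM, Tween-20 0.01%.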

[6] = molecular target: phosphoglycerate mutase (Leishmania major) (UniProt Q4Q090); assay: qHTS Validation Assay to Find Inhibitors of Phosphoglycerate Mutase (AID 504548);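 note: end-point luminescence from Kinase-GloPlus after the PGAM reaction; series mostly up to about 58 µM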
Chain of phosphoglycerate mutase (Leishmania major) (Q4Q090 1-553): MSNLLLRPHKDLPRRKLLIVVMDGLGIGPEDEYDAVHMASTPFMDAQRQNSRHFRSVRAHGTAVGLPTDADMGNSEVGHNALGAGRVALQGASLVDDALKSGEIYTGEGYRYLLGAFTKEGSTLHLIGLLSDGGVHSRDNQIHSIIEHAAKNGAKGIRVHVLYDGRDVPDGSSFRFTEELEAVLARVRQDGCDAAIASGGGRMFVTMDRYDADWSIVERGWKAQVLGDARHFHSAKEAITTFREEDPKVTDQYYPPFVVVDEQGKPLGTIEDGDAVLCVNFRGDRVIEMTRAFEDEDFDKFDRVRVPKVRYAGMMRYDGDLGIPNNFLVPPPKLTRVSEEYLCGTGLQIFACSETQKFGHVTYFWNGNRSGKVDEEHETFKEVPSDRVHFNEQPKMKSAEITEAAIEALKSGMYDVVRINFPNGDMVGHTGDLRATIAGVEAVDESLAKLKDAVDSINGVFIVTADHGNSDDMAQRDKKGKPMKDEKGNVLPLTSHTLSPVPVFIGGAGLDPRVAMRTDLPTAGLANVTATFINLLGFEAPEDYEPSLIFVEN
Summary of the method: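 L. major PGAM (1.25nM final) was added to substrate buffer and pinned compound, incubated 45 minutes at room temperature, then Kinase-GloPlus added; luminescence read after 10 minutes. Buffer: 100 mM TEA pH 7.6, 5 mM MgCl2, 0.01% Tween-20.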

[7] = qHTS for Inhibitors of ATXN expression: Validation of Cytotoxic Assay (AID 588349)
Summary of the method: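 HEK293 cells were dosed with titrated compounds for 72 hr at 37 degrees C. Viability was read by CellTiter Glo luminescence, with intracellular ATP as the marker of cell survival.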

[8] = qHTS for Inhibitors of ATXN expression: Validation (AID 588378); note: series mostly up to about 57 µM; nearly all actives have a fitted effect of over 75% in size
Summary of the method: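 Luciferase luminescence (Bright-Glo) from an ATXN2-FFLuc HEK293 line after 24 h compound exposure at 37 °C, preceded by a CellTiter-Fluor fluorescence viability read. Serial dilutions of a reference ATXN2 inhibitor and a luciferase inhibitor served as controls.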

[9] = molecular target: DNA dC->dU-editing enzyme APOBEC-3G (Homo sapiens) (UniProt Q9HC16); assay: qHTS for inhibitors of Vif-A3G interactions: Validation (AID 588379)
Chain of DNA dC->dU-editing enzyme APOBEC-3G (Homo sapiens) (Q9HC16 whole entry, looked up): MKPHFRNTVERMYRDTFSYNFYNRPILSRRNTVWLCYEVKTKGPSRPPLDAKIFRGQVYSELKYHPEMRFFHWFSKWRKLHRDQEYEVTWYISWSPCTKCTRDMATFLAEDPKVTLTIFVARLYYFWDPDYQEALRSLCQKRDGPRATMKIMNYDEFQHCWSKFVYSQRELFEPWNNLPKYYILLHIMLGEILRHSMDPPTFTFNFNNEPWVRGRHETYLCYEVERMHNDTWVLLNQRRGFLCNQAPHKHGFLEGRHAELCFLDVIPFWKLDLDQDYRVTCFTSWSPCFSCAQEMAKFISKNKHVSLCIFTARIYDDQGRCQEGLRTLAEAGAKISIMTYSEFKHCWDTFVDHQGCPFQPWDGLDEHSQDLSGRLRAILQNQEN
Summary of the method: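 HeLa cells stably expressing Vif and A3G-eYFP, 700 cells/well, incubated overnight at 37 deg C, then exposed to compound overnight at 37 deg C. Inhibition of Vif-mediated degradation read as increased yellow fluorescence (Ex 488/Em 500-530) by laser-scanning cytometry.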

Measured: Potency

Cc1oncc1C(=O)Nc1ccc(C(F)(F)F)cc1
inactive: [1] | [2] | [3] | [4] | [5] | [6] | [7] | [8]

Cc1[nH]c(=O)c(C#N)cc1-c1ccncc1
inactive: [1] | [2] | [3] | [4] | [5] | [6] | [7] | [8] | [9]

CC(C)(Sc1ccc(CCN(CCCCC2CCCCC2)C(=O)NC2CCCCC2)cc1)C(=O)O
inactive: [1] | [2] | [3] | [5] | [6] | [7] | [8] | [9]

NC(=O)c1ccc(-c2nc(-c3ccc4c(c3)OCO4)c(-c3ccccn3)[nH]2)cc1
inactive: [9]
